The source of these data is PubChem BioAssay (NCATS).

Values joined by “and” are separate entries in the source; they are usually repeats but may differ in a detail not shown here. Equal values may be shown once. Results filed as inconclusive are left out. Some compounds were tested as several samples or in several runs, with calls that do not always agree. Active and inactive are the calls of the source. Unless noted, calls come from the whole dose curve; as a rule, active = well fitted curve in either direction with a large enough effect (not every such curve was filed as active); inconclusive = small, poorly fitted or top-dose-only effect, or another doubt; inactive = flat fitted curve, though single readings scatter.

Test [1] in a line: AP1 Signaling Pathway (AID 357). Note: % is set by controls: 0 for no effect and ±100 for the full control effect. In short, it runs like this: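 In this screen, ME-180 cells in Opti-MEM with 0.5% dialyzed FBS received EC50 EGF and compound titrations for 5 h. AP-1 reporter beta-lactamase was detected via CCF4 ratio, giving AC50 for positive and negative modulators.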
The nature of test [2]: NFAT Signaling Pathway (AID 444).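 Note: carbachol stimulus at about its EC50 of 1 µM final; % is set by controls: 0 for no effect and ±100 for the full control effect.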 The conditions noted are these: Jurkat NFAT-bla M1, carbachol, beta-lactamase ratio, 5 h. A digest of the protocol:
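Read-out: CCF4 FRET ratio (460 nm/530 nm) after 1 h RT dye loading, used for %activity and AC50 from titration series. Cells: Jurkat NFAT-β-lactamase/M1 line, treated with compound plus 1 uM carbachol for 5 h, 37 °C.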

The nature of test [3]: Stat Signaling Pathway (AID 446).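 Note: ME-180 cervical cancer cells given 40 pM IL-6 alongside compound; SIE-controlled beta-lactamase reporter measured as 460/530 nm FRET emission ratio; % is set by controls: 0 for no effect and ±100 for the full control effect.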 In short, it runs like this: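 Screening format detects activators and inhibitors alike: ME-180 SIE-bla cells stimulated at 40 pM IL-6 for 5 hrs with compound, then dual-emission beta-lactamase read at 405 nm excitation.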
Test [4] has as its target Mitogen-activated protein kinase 10 (Mus musculus) (UniProt Q61831). As to the kind of experiment: JNK3 AlphaScreen Assay (AID 530).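 Note: kinase came from lysate of stimulated human HepG2 cells; signal reports phosphorylation of biotinylated GST-cJun 1-79 at Ser73 with 10 µM ATP; % is set by controls: 0 for no effect and ±100 for the full control effect.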 In short, it runs like this: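 Room-temperature AlphaScreen kinase assay; pre-activated HepG2 lysate as JNK3 source, biotin-GST-cJun(1-79) substrate, 10 uM ATP, compound 15 min preincubation.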
(In general: In Alpha technology, singlet oxygen from a donor bead excites a nearby acceptor bead.)

Test [5] deals with Glucocorticoid receptor (Homo sapiens) (UniProt P04150). As to the kind of experiment: GR-GFP Redistribution (AID 450;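 active = compounds whose dose series gives a full or clear partial fitted curve of increased nuclear translocation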; note: potency is the fitted concentration of half-maximal effect). The conditions noted are these: U2OS GR-GFP nuclear translocation, laser cytometry, 2 h.
Sequence of Glucocorticoid receptor (Homo sapiens) (P04150 whole entry, looked up, the tested form may be a part): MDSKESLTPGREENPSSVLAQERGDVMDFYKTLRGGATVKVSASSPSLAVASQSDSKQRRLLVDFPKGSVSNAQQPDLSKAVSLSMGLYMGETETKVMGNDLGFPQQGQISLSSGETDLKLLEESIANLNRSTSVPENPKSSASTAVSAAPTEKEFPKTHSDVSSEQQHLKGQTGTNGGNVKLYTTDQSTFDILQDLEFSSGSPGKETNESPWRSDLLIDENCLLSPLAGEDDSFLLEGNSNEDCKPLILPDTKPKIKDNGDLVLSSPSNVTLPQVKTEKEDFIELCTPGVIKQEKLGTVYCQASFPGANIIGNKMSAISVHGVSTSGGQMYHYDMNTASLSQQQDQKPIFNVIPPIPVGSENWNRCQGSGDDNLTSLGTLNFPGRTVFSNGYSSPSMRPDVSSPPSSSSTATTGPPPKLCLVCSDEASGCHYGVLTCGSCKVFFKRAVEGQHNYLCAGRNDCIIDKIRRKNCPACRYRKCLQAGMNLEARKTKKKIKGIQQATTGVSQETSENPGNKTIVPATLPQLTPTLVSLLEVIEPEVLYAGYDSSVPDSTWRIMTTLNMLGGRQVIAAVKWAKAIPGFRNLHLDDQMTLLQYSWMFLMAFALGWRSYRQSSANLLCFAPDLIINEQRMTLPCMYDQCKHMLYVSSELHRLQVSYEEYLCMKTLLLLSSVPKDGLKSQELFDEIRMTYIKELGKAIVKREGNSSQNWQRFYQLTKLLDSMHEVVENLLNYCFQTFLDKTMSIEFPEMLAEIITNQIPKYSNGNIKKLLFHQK
The target is the same in test [6]. The test can be described thus: GR-EFC Redistribution (AID 451; calls by dose curve; note: potency is the fitted concentration of half-maximal effect). The conditions noted are these: CHO-K1 GR-EFC translocation, beta-gal luminescence, 2 h. In short, it runs like this: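 Translocation of GR-ED fusion to nuclear EA restores b-gal, read by luminescence after 1 h room-temperature detection. Engineered CHO-K1 biosensor cells, 1,000/well, exposed 2 h at 37 C to titrations up to 46 uM final.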

Test [7] in a line: Cell Viability - BJ (AID 421; calls by dose curve;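 note: potency is the fitted concentration of half-maximal effect; cells exposed to compound for 40 hours at 37 °C before readout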). The note with it: BJ fibroblast viability, qHTS. In short, it runs like this:
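Cytotoxicity in human BJ foreskin fibroblasts is scored as loss of cellular ATP after a 40-hour exposure, measured by luciferase luminescence. Controls are DMSO and 100 uM tamoxifen.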
(qHTS replaces the single test concentration by a dilution series.)

A short description of test [8]: Cell Viability - Jurkat (AID 426;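 active = dose-dependent loss of cell ATP signal giving a full or clear fitted curve, ranked by lower potency value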;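 note: potency is the fitted concentration of half-maximal effect; cells exposed to compound for 40 hours at 37 °C before ATP read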). The conditions noted are these: qHTS. In short, it runs like this: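 Seed 5000 Jurkat E6-1 cells/well; add compound; incubate 40 hr at 37 °C; add CellTiter-Glo; wait 20 min at room temperature; read luminescence. Fit concentration-response with Hill equation for AC50.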
A short description of test [9]: Cell Viability - Hek293 (AID 427;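 active = compounds whose dose-response curve shows a full or clear partial loss of cell viability, called from curve shape rather than a numeric limit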;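 note: potency is the fitted concentration of half-maximal effect; cells exposed to compound for 40 hours at 37 °C before reading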). The conditions noted are these: qHTS. A digest of the protocol: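 qHTS, human embryonic kidney (adenovirus-transformed) cells; 40 hr cpd, 37 °C; CellTiter-Glo ATP luminescence. Norm: DMSO = 0, 100 uM tamoxifen = 100% inhibition. Hill-fit AC50.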
A short description of test [10]: Cell Viability - HepG2 (AID 433; calls by dose curve;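 note: potency is the fitted concentration of half-maximal effect; cells exposed to compound for 40 hours; potency for ATP loss meaning cytotoxicity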). The note with it: qHTS. In short, it runs like this: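 ATP luminescence (CellTiter-Glo) after 40 h compound exposure, 37 °C, HepG2, 1500 cells/well, complete medium. Normalized: DMSO = basal, 100 uM tamoxifen = 100% inhibition. AC50 via standard Hill equation.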
A short description of test [11]: Cell Viability - MRC5 (AID 434; calls by dose curve;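 note: potency is the fitted concentration of half-maximal effect; cells exposed to compound for 40 hours at 37 °C; potency reflects cytotoxicity seen as loss of intracellular ATP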). The conditions noted are these: MRC5 lung fibroblast viability, qHTS. In short, it runs like this:
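qHTS cytotoxicity in human lung fibroblast MRC5 cells; 40 hr treatment, 37 °C; cellular ATP by luciferase luminescence; DMSO = 0%, 100 uM tamoxifen = 100% inhibition; Hill-fit AC50.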

Test [12] in a line: Cell Viability - SK-N-SH (AID 435; calls by dose curve; note: potency is the fitted concentration of half-maximal effect). The conditions noted are these: SK-N-SH neuroblastoma cell viability qHTS. In short, it runs like this:
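CellTiter-Glo ATP luminescence, 20 min RT read; cells pre-plated 5 hr, compound 40 hr at 37 °C, 1500 cells/well, complete medium. Normalized DMSO = 0, 100 uM tamoxifen = 100% inhibition; Hill-fit AC50.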

A short description of test [13]: Cell Viability - N2a (AID 540; active = well fitted curve in the direction sought with a large enough effect; an effect the other way counts as inactive or inconclusive; note: nearly all actives have a fitted effect of over 45% in size; note: potency is the fitted concentration of half-maximal effect;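 for activity change, negative = cytotoxicity: plate controls were DMSO alone for no effect and tamoxifen control for full effect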). The conditions noted are these: N2a mouse neuroblastoma cell viability; activity change, negative = cytotoxicity: at 92.2 µM (top of the series). In short, it runs like this:
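First, 1500 N2a cells per well incubate 5 hr at 37 °C; next, compounds are added and incubated 40 hr at 37 °C; finally CellTiter-Glo is added and luminescence read after 20 min, with AC50 derived by Hill modeling.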

Test [14] in a line: Cell Viability - NIH 3T3 (AID 541; active = well fitted curve in the direction sought with a large enough effect; an effect the other way counts as inactive or inconclusive;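 note: cells exposed to compound for 40 hours; plate controls were DMSO alone for no effect and tamoxifen positive control for full effect; nearly all actives have a fitted effect of over 25% in size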). The conditions noted are these: NIH 3T3 cell viability, qHTS; activity change, negative = cytotoxicity: at 92.2 µM (top of the series). A digest of the protocol:
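AC50 values reflect concentration-dependent loss of intracellular ATP in NIH 3T3 cells after 40 hr treatment in complete culture medium, quantified by luciferase-based luminescence.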

Test [15] can be described thus: Cell Viability - HUV-EC-C (AID 542; active = well fitted curve in the direction sought with a large enough effect; an effect the other way counts as inactive or inconclusive;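 note: cells exposed to compound for 40 hours; % is set by controls: 0 for no effect and ±100 for the full control effect; nearly all actives have a fitted effect of over 35% in size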). A digest of the protocol: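 Decrease in cellular ATP, quantified by luciferase luminescence, reflects toxicity in normal human vascular endothelial HUV-EC-C cells given compound for 40 hr in complete culture medium. Values are AC50s from concentration-response curves.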
The nature of test [16]: Cell Viability - SH-SY5Y (AID 544; active = well fitted curve in the direction sought with a large enough effect; an effect the other way counts as inactive or inconclusive;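 note: potency is the fitted concentration of half-maximal effect; cells exposed to compound for 40 hours; nearly all actives have a fitted effect of over 55% in size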). The conditions noted are these: SH-SY5Y neuroblastoma cell viability; viability change, negative = cytotoxic: at 92.2 µM (top of the series). In short, it runs like this:
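Cytotoxicity is scored as a concentration-dependent fall in intracellular ATP in human SH-SY5Y cells treated 40 hr in complete culture medium. Potency is expressed as AC50 from a Hill equation fit.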

The nature of test [17]: Cell Viability - Renal Proximal Tubule (AID 545; active = well fitted curve in the direction sought with a large enough effect; an effect the other way counts as inactive or inconclusive;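 note: potency is the fitted concentration of half-maximal effect; cells exposed to compound for 40 hours; nearly all actives have a fitted effect of over 40% in size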). In short, it runs like this:
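Rat kidney proximal tubule cells, freshly isolated; 1000 cells/well, 5 hr settle, compound 40 hr 37 °C. CellTiter-Glo 20 min RT, luminescence read. AC50 by standard Hill fit.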

The nature of test [18]: Cell Viability - Mesenchymal (AID 546; active = well fitted curve in the direction sought with a large enough effect; an effect the other way counts as inactive or inconclusive;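 note: cells exposed to compound for 40 hours before reading; 0% = DMSO only and -100% = 100 µM tamoxifen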). A digest of the protocol: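 AC50 values reflect the drop in intracellular ATP in a human kidney mesenchymal line derived from normal glomeruli. Treatment lasts 40 hr at 37 °C in complete medium, and the signal comes from CellTiter-Glo luminescence.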
The target of test [19] is Cytochrome P450 1A2 (Homo sapiens) (UniProt P05177). The test can be described thus: p450-cyp1a2 (AID 410; calls by dose curve; note: potency is the fitted concentration of half-maximal effect;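 for activity change, negative = inhibition: -100% = full effect of reference inhibitor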). In short, it runs like this: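 Inhibition was calculated relative to 57 uM furafylline (full inhibition). The reaction used human CYP1A2 at 20nM with Luciferin-ME at its Km, 100uM, driven by an NADPH-regenerating system for 60 min at room temperature.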
Sequence of Cytochrome P450 1A2 (Homo sapiens) (P05177 whole entry, looked up): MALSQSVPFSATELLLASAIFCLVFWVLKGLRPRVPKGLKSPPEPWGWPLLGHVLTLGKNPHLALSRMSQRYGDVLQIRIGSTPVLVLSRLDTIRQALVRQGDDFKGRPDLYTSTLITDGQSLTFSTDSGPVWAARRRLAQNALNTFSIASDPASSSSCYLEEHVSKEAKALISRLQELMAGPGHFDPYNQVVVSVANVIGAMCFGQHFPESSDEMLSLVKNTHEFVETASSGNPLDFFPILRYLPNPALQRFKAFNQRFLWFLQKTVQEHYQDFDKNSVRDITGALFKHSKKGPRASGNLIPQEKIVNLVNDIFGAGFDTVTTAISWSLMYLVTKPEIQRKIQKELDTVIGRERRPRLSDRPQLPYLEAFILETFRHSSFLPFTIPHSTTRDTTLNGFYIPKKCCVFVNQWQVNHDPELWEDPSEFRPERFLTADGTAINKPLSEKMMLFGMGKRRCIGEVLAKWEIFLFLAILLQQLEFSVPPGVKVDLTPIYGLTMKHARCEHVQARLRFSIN

Turning to `O=C(CCCN1CCC(O)(c2ccc(Cl)cc2)CC1)c1ccc(F)cc1`, the outcome in test [1], in test [3] and in test [4] was inactive. Moreover, in test [2] (at 38 µM (top of the series)), the activity change, negative = inhibition was -17.8% (inactive).
In the case of `CNCCCC12CCC(c3ccccc31)c1ccccc12`, the call in test [1], in [3] and in test [4] was inactive. Besides, the Potency was > 46 µM (inactive) and > 20.6 µM (inactive) in [5]; > 46 µM (inactive) and > 20.6 µM (inactive) in test [6].
Take `CN1CCN(C2=Nc3cc(Cl)ccc3Nc3ccccc32)CC1`: the result in test [1], in test [3] and in [4] was inactive. Further, the activity change, negative = inhibition in [2] (at 38 µM (top of the series)) was -49.7% (active). For the same compound, the Potency in test [5] was > 46 µM (inactive) and > 20.6 µM (inactive) and 2.68 µM (active); in test [6] it was > 46 µM (inactive) and > 20.6 µM (inactive).
`COc1cc2c(c(OC)c1OC)-c1ccc(OC)c(=O)cc1[C@@H](NC(C)=O)CC2`: the Potency in test [7] was > 92 µM (inactive); in test [8] it was 2.81 nM (active) and 1.63 nM (active); in test [9], > 92 µM (inactive); in [10], > 92 µM (inactive); in test [11], > 92 µM (inactive); in test [12] it was 9.09 nM (active) and 5.26 nM (active). Moreover, the Potency in test [13] is 0.01 µM (active); in [16], 5.01 nM (active) and 3.98 nM (active); in test [17], 25.1 nM (active) and 20 nM (active). The compound was classed as inactive in test [4], in [15] and in test [18]. For the same compound, the Potency result in test [14] was “inactive”.
Consider `CN(C)CCCN1c2ccccc2CCc2ccc(Cl)cc21`, for which the Potency in test [19] is 20 µM (active) and 5.01 µM (active) and 15.8 µM (active); in test [5], > 46 µM (inactive) and > 20.6 µM (inactive); in test [6] it was > 46 µM (inactive) and > 20.6 µM (inactive). The activity change, negative = inhibition in test [2] (at 17.2 µM (top of the series)) was -83% (active). For the same compound, the call in test [3] and in [4] was inactive.
As for `COC(=O)Nc1nc2ccc(C(=O)c3cccs3)cc2[nH]1`, the Potency in [19] is 5.01 µM (active) and 1.58 µM (active) and 794 nM (active); in [5], > 46 µM (inactive) and > 20.6 µM (inactive); in test [6] it was > 46 µM (inactive) and > 20.6 µM (inactive). Also, in test [2] (at 17.2 µM (top of the series)), the activity change, negative = inhibition is -68.4% (active). For the same compound, the result in test [3] and in [4] was inactive.
On to `NC(=O)NO`, for which the compound was called inactive in [1], in test [3] and in [4]. Further, the activity change, negative = inhibition in test [2] (at 38 µM (top of the series)) was 9.2% (inactive). In addition, the Potency in test [5] and in test [6] was > 46 µM (inactive) in each case.
As to `CN(C)C(=O)C(CCN1CCC(O)(c2ccc(Cl)cc2)CC1)(c1ccccc1)c1ccccc1`, the compound was classed as inactive in test [1], in test [3] and in test [4]. For the same compound, the results for the activity change, negative = inhibition in [2] (at 17.2 µM (top of the series)) and in test [2] (at 38 µM (top of the series)) were -23.1% (inactive) and -13.2% (inactive), respectively. Also, the Potency in [5] is > 46 µM (inactive) and > 20.6 µM (inactive); in test [6] it was > 46 µM (inactive) and > 20.6 µM (inactive).
On to `Clc1ccccc1C(c1ccccc1)(c1ccccc1)n1ccnc1`, for which the compound was called inactive in [3] and in test [4]. The Potency was > 46 µM (inactive) and > 20.6 µM (inactive) in test [5]; > 46 µM (inactive) and > 20.6 µM (inactive) in test [6].
`CCc1cccc2c3c([nH]c12)C(CC)(CC(=O)O)OCC3` (configuration not stated): the compound was classed as inactive in test [1] and in test [3]. In addition, in test [2] (at 17.2 µM (top of the series)), the activity change, negative = inhibition was 12.2% (inactive).
As for `Cc1ccc(-c2cc(C(F)(F)F)nn2-c2ccc(S(N)(=O)=O)cc2)cc1`, the Potency in test [7], in test [8], in test [9], in test [10], in test [11] and in test [12] was > 92 µM (inactive) each time. For the same compound, the call in test [4], in [15] and in [18] was inactive. Besides, the values for the activity change, negative = cytotoxicity in test [13] and in [14] were -43.6% (inactive) and -132% (active), respectively.
Regarding `CN1CCN2c3ccccc3Cc3ccccc3C2C1` (configuration not stated), the compound was classed as inactive in test [1] and in [3]. Moreover, in test [5], the Potency was > 20.6 µM (inactive).
With `COc1cc2nc(N3CCN(C(=O)c4ccco4)CC3)nc(N)c2cc1OC`, in test [19], the Potency entry was “inactive”. Also, the compound was called inactive in test [3] and in test [4].
As to `Cc1cnc(C(=O)NCCc2ccc(S(=O)(=O)NC(=O)NC3CCCCC3)cc2)cn1`, the compound was called inactive in test [1], in [3] and in test [4]. The activity change, negative = inhibition in test [2] (at 17.2 µM (top of the series)) is -11% (inactive) and -0.964% (inactive); in test [2] (at 38 µM (top of the series)), -4.17% (inactive).
